Source: PubChem
An excerpt weighted towards active compounds, which were near 4.8% of everything screened.
hgDAF12 agonist = H. glycines DAF-12 receptor agonists, primary screen, cell-based, luminescence, HEK293, GAL4 fusion, UAS-luciferase; Nuclear hormone receptor DAF-12 (Heterodera glycines), GAL4 fusion; HEK293 GAL4-hgDAF12 UAS-luciferase reporter, agonist luminescence; normalized to butyrate control; activation, % at 6.8 µM; hit rate 1.8% among 370,000;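 active = activation above a cutoff set at the mean of all screened compounds plus 3 SD, cut at about 10% in these data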;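 also: 0% = DMSO wells and 100% = sodium butyrate wells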
ssDAF-12 act = S. stercoralis DAF-12 nuclear receptor activators, primary screen, cell-based, luminescence, HEK293, GRIP1 co-expression, lit1-tk-luc; hit rate 1% among 370,000; activation, % at 6.8 µM; HEK293 ssDAF-12/GRIP1 lit1-tk-luc reporter; % of 3 µM dafachronic acid response; Nuclear hormone receptor DAF-12 (Strongyloides stercoralis);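 active = activation above the mean over all tested compounds plus 3 SD, cut at about 0.9% in these data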;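 also: 0% = DMSO-only wells and 100% = 3 µM delta7-dafachronic acid wells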
SMARCA2 act = SMARCA2 (BRM) function activators, primary screen, cell-based, luminescence, high throughput | AID 652017, 2013 | hit rate 1% among 370,000 | activation, % at 9.1 µM | MG213 cells, MMTV-luciferase reporter, dexamethasone, overnight; in the data active = activation above about 7.8%;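 also: 0% = vehicle wells and 100% = reference activator wells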
DAX1 inh-1 = DAX1 (NR0B1) inhibitors, primary screen, cell-based, HEK293, Gal4-DAX1, luciferase luminescence. Nuclear receptor subfamily 0 group B member 1 (Homo sapiens), P51843. HEK293 Gal4-DAX1 luciferase reporter. inhibition, % at 6.75 µM. hit rate 0.99% among 340,000;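 active = inhibition above the mean over all tested compounds plus 3 SD, cut at about 4.2% in these data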;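 also: 0% = DAX1-transfected cells with DMSO and 100% = empty-vector control cells with DMSO; inhibition shows as a rise in luminescence from relieved DAX1 repression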
Target sequence (P51843 207-470 limits assumed): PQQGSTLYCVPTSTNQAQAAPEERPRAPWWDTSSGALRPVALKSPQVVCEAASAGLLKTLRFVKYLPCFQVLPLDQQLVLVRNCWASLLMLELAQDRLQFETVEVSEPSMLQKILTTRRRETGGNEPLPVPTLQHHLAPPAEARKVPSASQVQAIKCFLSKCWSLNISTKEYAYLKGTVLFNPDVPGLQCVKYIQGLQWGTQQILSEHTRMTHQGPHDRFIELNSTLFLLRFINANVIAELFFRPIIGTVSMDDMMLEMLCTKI
hcDAF-12 act = H. contortus DAF-12 nuclear receptor activators, primary screen, cell-based, luminescence, HEK293, lit1-tk-luc reporter; HEK293 hcDAF-12 lit1-tk-luc reporter; 0% DMSO, 100% Δ7-dafachronic acid; hit rate 1.4% among 370,000; AID 652067, 2013; activation, % at 6.8 µM;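 active = activation above the mean of all tested compounds plus 3 SD, cut at about 5.5% in these data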;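 also: 100% = response to 3 µM Δ7-dafachronic acid high control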
DAX1 inh-2 = DAX1 (NR0B1) inhibitors on StAR promoter, primary screen, cell-based, luminescence, SF-1 (NR5A1), full-length DAX-1. HEK293T StAR-luciferase reporter, SF-1/DAX-1 repression relief. inhibition, % at 6.8 µM. hit rate 1.1% among 370,000;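 active = inhibition above the mean over all tested compounds plus 3 SD, cut at about 3.6% in these data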;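 also: 0% = DAX-1 cells with DMSO and 100% = cells lacking DAX-1 with DMSO; higher inhibition means more luminescence from relief of DAX-1 repression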
hgDAF12 conf = H. glycines DAF-12 receptor agonists, confirmation, cell-based, luminescence, HEK293, GAL4-LBD fusion. shares compounds with hgDAF12 agonist. HEK293 GAL4-hgDAF12 luciferase reporter, agonist mode; percent of butyrate response. activation, % at 6.8 µM. hit rate 80% among 3,300. AID 743050, 2013;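 active = mean activation over triplicate wells above the hit cutoff derived from the earlier primary screen, cut at about 11% in these data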;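 also: 0% = DMSO low control and 100% = 2 mM sodium butyrate high control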
LXR ag 2 = LXR agonists, Gal4 luciferase reporter, confirmation, counter-screen for hgDAF-12 agonist project, cell-based, luminescence, HEK293, H. glycines campaign | shares compounds with hgDAF12 agonist | 24 h | activation, % at 6.8 µM | 3,300 tested, under 10 active;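 active = mean activation of the triplicate above a set limit carried over from the primary screen, none filed active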
The depositor's hits bear a star.

For CCNC(=S)N1CCN(S(=O)(=O)/C=C/c2ccccc2)CC1 the results were hgDAF12 agonist -1, ssDAF-12 act -1, SMARCA2 act -1, DAX1 inh-1 0, hcDAF-12 act 0 and DAX1 inh-2 0.
O=c1[nH]c(/C=C/c2cccnc2)c([N+](=O)[O-])c(=O)[nH]1 was read as hgDAF12 agonist 0, ssDAF-12 act -1, SMARCA2 act -3, DAX1 inh-1 0, hcDAF-12 act 0 and DAX1 inh-2 0.
`CCOC(=O)Cc1csc(NC(=O)c2ccco2)n1` gave hgDAF12 agonist 13*, ssDAF-12 act -1, SMARCA2 act 5, DAX1 inh-1 1, hcDAF-12 act 1, DAX1 inh-2 3, hgDAF12 conf 4 and LXR ag 2 0.
Screening c1ccc2c(c1)CN1C(=N2)COc2ccccc2C1c1nc2ccccc2[nH]1 (stereo not given) returned hgDAF12 agonist 15*, ssDAF-12 act 2.0*, SMARCA2 act 7, hcDAF-12 act 6.0*, DAX1 inh-2 4.4*, hgDAF12 conf 8 and LXR ag 2 0.
For Cc1ccsc1/C=N/NC(=O)c1ccc2ccccc2c1 the results were hgDAF12 agonist 14*, ssDAF-12 act 0, SMARCA2 act 4, DAX1 inh-1 1, hcDAF-12 act 2, DAX1 inh-2 3, hgDAF12 conf 11* and LXR ag 2 0.
Screening Cc1nnc(NC(=O)c2ccc(-c3ccc(Cl)cc3)o2)s1 returned hgDAF12 agonist -2, ssDAF-12 act -1, SMARCA2 act 2, DAX1 inh-1 0, hcDAF-12 act -2 and DAX1 inh-2 1.
Screening CC(C)(C)c1ccc(C(=O)Nc2cccnc2)cc1 returned hgDAF12 agonist 16*, ssDAF-12 act 1.5*, SMARCA2 act 5, DAX1 inh-1 2, hcDAF-12 act 5.9*, DAX1 inh-2 2, hgDAF12 conf 13* and LXR ag 2 1.
Screening CS(=O)(=O)c1ccc(CNC(=O)[C@]2(C(F)(F)F)C[C@H](CCc3ccccc3)CCCO2)cc1 returned hgDAF12 agonist 3, ssDAF-12 act -2, SMARCA2 act -2, DAX1 inh-1 0, hcDAF-12 act -2 and DAX1 inh-2 -1.
For Cn1ccs/c1=N\C(=O)Nc1cccc(Cl)c1 the results were hgDAF12 agonist 16*, ssDAF-12 act 0, SMARCA2 act 3, DAX1 inh-1 1, hcDAF-12 act 2, DAX1 inh-2 3, hgDAF12 conf 11* and LXR ag 2 1.
Screening CCc1ccc(NC(=O)CSCCO)cc1 returned hgDAF12 agonist 0, ssDAF-12 act 1, SMARCA2 act 1, DAX1 inh-1 -1, hcDAF-12 act 3 and DAX1 inh-2 0.
CC(=O)N1CCc2cc(N=NC3=C(O)CCCC3=O)ccc21 was read as hgDAF12 agonist 15*, ssDAF-12 act -1, SMARCA2 act 2, DAX1 inh-1 4, hcDAF-12 act 4, DAX1 inh-2 2, hgDAF12 conf 16* and LXR ag 2 0.
Screening N#Cc1cccc(NC(=O)CSc2nnc(-c3n[nH]c4ccccc34)o2)c1 returned hgDAF12 agonist 15*, ssDAF-12 act 0, SMARCA2 act -2, DAX1 inh-1 1, hcDAF-12 act 1, DAX1 inh-2 -1, hgDAF12 conf 10 and LXR ag 2 0.
`Cc1ccc(NC(=O)c2ccccc2)cc1` gave hgDAF12 agonist 14*, ssDAF-12 act 1, SMARCA2 act 4, DAX1 inh-1 2, hcDAF-12 act 3, DAX1 inh-2 2, hgDAF12 conf 17* and LXR ag 2 1.
For CCOC(=O)N/N=C/c1cn(CCCOc2ccc(C)cc2)c2ccccc12 the results were hgDAF12 agonist 17*, ssDAF-12 act -1, SMARCA2 act 2, DAX1 inh-1 -2, hcDAF-12 act -3, DAX1 inh-2 0, hgDAF12 conf 5 and LXR ag 2 0.
Screening CNC(=O)C1(C)C=CC2(CCCCC2)N1C(=O)OC (stereo not given) returned hgDAF12 agonist -1, ssDAF-12 act -1, SMARCA2 act 1, DAX1 inh-1 -1, hcDAF-12 act 0 and DAX1 inh-2 0.
`COc1ccc2oc(-c3ccco3)cc(=O)c2c1` gave hgDAF12 agonist 19*, ssDAF-12 act 0, SMARCA2 act 3, DAX1 inh-1 1, hcDAF-12 act 3, DAX1 inh-2 4.5*, hgDAF12 conf 14* and LXR ag 2 1.
Screening COCCn1nnnc1C(c1cc2cc(C)ccc2[nH]c1=O)N1CCc2ccccc21 (stereo not given) returned hgDAF12 agonist 0, ssDAF-12 act 0, SMARCA2 act -3, DAX1 inh-1 0, hcDAF-12 act 2 and DAX1 inh-2 -1.
CCOC(=O)CSc1nc2cc3c(cc2cc1C#N)OCO3 was read as hgDAF12 agonist 14*, ssDAF-12 act 1, SMARCA2 act 6, DAX1 inh-1 2, hcDAF-12 act 4, DAX1 inh-2 3, hgDAF12 conf 15* and LXR ag 2 1.
COc1ccc(C(=O)Nc2nnc(C(F)(F)F)s2)cc1 was read as hgDAF12 agonist 5, ssDAF-12 act 0, SMARCA2 act 1, DAX1 inh-1 1, hcDAF-12 act 0 and DAX1 inh-2 0.
Screening COCCn1c(C)cc(C(=O)Cn2nc(C(=O)O)c3ccccc3c2=O)c1C returned hgDAF12 agonist 14*, ssDAF-12 act 0, SMARCA2 act 4, DAX1 inh-1 1, hcDAF-12 act 1, DAX1 inh-2 4, hgDAF12 conf 12* and LXR ag 2 0.
Screening O=C(COC(=O)c1c[nH]c2ccccc12)Nc1ccccc1 returned hgDAF12 agonist 2, ssDAF-12 act -1, SMARCA2 act -1, DAX1 inh-1 2, hcDAF-12 act 1 and DAX1 inh-2 0.
For OC[C@H]1O[C@@H](c2nc(-c3ccccc3Br)no2)[C@H](O)[C@@H]1O the results were hgDAF12 agonist 1, ssDAF-12 act 0, SMARCA2 act -7, hcDAF-12 act 0 and DAX1 inh-2 0.
